TSG101-PTAP inh = blocks PTAP binding to human TSG101, validation; 44,000 tested, under 10 active; AID 1347069; Fluorescence polarization, FITC-PTAP peptide/Tsg101, 20 min; Q99816; Potency, µM (highest dose often 115 µM), usual class: inhibitors
Target sequence (Q99816 whole entry, looked up): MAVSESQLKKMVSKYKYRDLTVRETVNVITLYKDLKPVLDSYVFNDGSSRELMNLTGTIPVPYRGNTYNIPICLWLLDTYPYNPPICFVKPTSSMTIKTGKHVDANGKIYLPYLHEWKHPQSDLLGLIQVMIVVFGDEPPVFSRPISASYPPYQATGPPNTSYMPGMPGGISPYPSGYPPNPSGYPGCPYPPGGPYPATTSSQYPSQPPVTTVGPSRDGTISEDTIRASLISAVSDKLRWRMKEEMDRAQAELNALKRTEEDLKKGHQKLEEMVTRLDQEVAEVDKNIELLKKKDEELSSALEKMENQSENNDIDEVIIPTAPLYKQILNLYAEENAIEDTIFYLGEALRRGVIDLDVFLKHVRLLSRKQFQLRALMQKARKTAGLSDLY
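qHTS FP binding, 20 min r.t.: 10 uM Tsg101 domain + 50 nM FITC-PTAP peptide, pH 7.5 HEPES buffer with TCEP and EDTA.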
FH mod = Identification of activators of human fumarate hydratase by quantitative high-throughput screening | Fumarate hydratase, mitochondrial (Homo sapiens), P07954 | FH coupled MDH/diaphorase resazurin fluorescence, 15 min | Potency, µM (series often up to 79.9 µM), actives largely listed as inhibitors | 0.22% of 54,000 active | AID 1347055, 2019; note: the screen sought activators but most active calls are inhibition curves; nearly all actives have a fitted effect of over 45% in size
GALC G270D up = enhancers of human galactocerebrosidase G270D mutant activity in cells. P54803. 145M-Twi-hGALC-G270D cells (Twitcher mouse brain line with human GALC G270D), HMU-beta-Gal fluorescence, 48 h. Potency, µM (titrated, usually from 57.5 µM), actives largely listed as activators. 0.1% of 45,000 active. AID 1159614; note: nearly all actives have a fitted effect of over 65% in size
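Fluorescence readout: HMU-β-gal cleavage by mutant GALC (0.1 mM final, citrate/phosphate pH 5.2 with 1 mg/mL taurocholate), stopped with carbonate/bicarbonate plus Triton X-100. Cells: murine Twitcher 145M-Twi expressing human G270D GALC; qHTS for activators.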
B2AR arrestin ag = ADRB2 beta-arrestin recruitment; P07550; HTLA Tango cells, beta-arrestin recruitment, luciferase luminescence, 18 h; Potency, µM (titrated, usually from 46.1 µM), usual class: activators; 44,000 tested, under 10 active; AID 1347077
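Ligand-induced beta-arrestin recruitment to recombinant beta2-AR is measured via a tTA-driven luciferase reporter in Tango cells after 18 hr compound exposure at 37 degrees C. Concentrations span up to 46 microM.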
DRV1 agonist = activates human resolvin D1 receptor GPR32. 2.5% of 48,000 active. O75388. activation, % at 76.9 µM. CHO-K1 GPR32 beta-arrestin PathHunter luminescence, 90 min; zero percent set by DMSO-only wells;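 active = activation of at least 60% and not above a set upper limit, about 1 call in 100 departs from these limits; inconclusive = activation of 40% to 60%, or above that upper limit; inactive = activation under 40%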
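Cells are plated overnight, treated with compounds in DMSO for 90 minutes at 37 °C, and developed with PathHunter detection reagent for 1 hour before luminescence is read; signal reflects beta-arrestin binding to GPR32 in engineered CHO-K1 cells.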
GALK inhibitor = inhibitors of human galactokinase (GALK) | P51570 | recombinant GALK, Kinase-Glo ATP luminescence, 1 h | Potency, µM (highest dose often 57.5 µM), usual class: inhibitors | 44,000 tested, under 10 active
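Luminescent ATP-depletion readout (Kinase-Glo Plus, 10 min) after 1 h RT reaction of 5 nM GALK, 35 uM ATP, 100 uM galactose, pH 8.0 HEPES buffer. Decreased kinase activity scored as inhibition.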
Numbers stand for hits; . = inactive; ? = inconclusive; / = no result given; ! = not confirmed by another sample; [ ] = remark or other dose. This is a sample that favours compounds with a hit; in the whole collection about 2.6% have one here. Unless noted, calls come from the whole dose curve; as a rule, active = well fitted curve in the direction sought with a large enough effect; inconclusive = small, poorly fitted or top-dose-only effect, or another doubt; inactive = no such curve, though single readings can be large; an effect the other way counts as inactive or inconclusive.

SMILES | TSG101-PTAP inh | FH mod | GALC G270D up | B2AR arrestin ag | DRV1 agonist | GALK inhibitor
CC(C)C(=O)Nc1cccc(C(=O)Nc2nnc(CC(C)(C)C)s2)c1 | . | . | . | . | 61.7 | .
O=C(O)CSc1cc(NS(=O)(=O)c2ccc(Br)cc2)c2ccccc2c1O | / | 15.8µM | / | / | / | /
Cc1ccc(N=C2NC(=O)CC(C(=O)Nc3cc(C(F)(F)F)ccc3Cl)S2)cc1 (centres undefined) | . | . | . | . | 80.5 | .
COc1cc(C(=O)OC[C@H]2O[C@H](O[C@@]3(CO)O[C@@H](CO)[C@H](O)[C@H]3O)[C@H](O)[C@@H](O)[C@@H]2O)ccc1O | / | . | / | / | / | /
O=C(COc1ccccc1)NCCc1csc(-c2ccc(Cl)cc2)n1 | . | . | . | . | 95.0 | .
O=C1c2[nH]nc(-c3ccc(Br)cc3)c2C(c2cccc(O)c2)N1c1ccc(Cl)cc1 (centres undefined) | . | ? | . | . | 95.7 | .
CCOC(=O)c1ccc(NS(=O)(=O)c2ccc(Br)s2)cc1 | . | . | . | . | 65.6 | .
Nc1ccc(-c2cnc(N)c(-c3ccc(Cl)cc3)c2)cn1 | / | . | / | / | / | /
CC1OC(OC2C(CO)OC(OCC3OC(OC(=O)C45CCC(C)(C)CC4C4=CCC6C7(C)CCC(OC8OC(C(=O)O)C(O)C(OC9OC(CO)C(O)C(O)C9O)C8O)C(C)(C)C7CCC6(C)C4(C)CC5)C(O)C(O)C3O)C(O)C2O)C(O)C(O)C1O (centres undefined) | / | .[13.5 µM] | / | / | / | /
Cc1ccc(C2C=C(c3ccc(Cl)cc3)Nc3nc(NS(=O)(=O)c4ccccc4)nn32)cc1 (centres undefined) | ? | . | . | . | 73 | .
CCn1cc(C(=O)N2CCN(c3cccc(C(F)(F)F)c3)CC2)c2cc(OC)c(OC)cc2c1=O | . | . | . | . | . | .
COC(=O)c1cc(NC(=O)c2ccc3c(c2)NC(=O)c2ccccc2S3)cc(C(=O)OC)c1 | . | . | . | . | . | .
Cc1cn(C2OC(CO)C(O)C2F)c(=O)[nH]c1=O (centres undefined) | / | . | / | / | / | /
CC(C)(C)c1cc(C(C)(C)C)c2oc(=O)c(-c3nc4ccccc4[nH]3)cc2c1 | . | . | . | . | . | .
CC(=O)N1CCOc2cc(S(=O)(=O)NCc3ccc(F)cc3)c(C)cc21 | . | . | . | . | . | .
CC1=CC(=O)C(C(C)C)=C/C1=N/OC(=O)c1ccccc1C | / | . | / | / | / | /
Cc1ccc(C)c2sc(N3CCN(C(=O)c4ccco4)CC3)nc12 | . | . | . | . | 88 | .
CCOc1ccc(NC(=O)c2ccc3c(c2)CCN3S(=O)(=O)CC)cc1 | . | . | . | . | 67 | .
CCn1cc(C(=O)N2CCN(c3cccc(C)c3C)CC2)c2cc(OC)c(OC)cc2c1=O | ? | . | . | . | 75.8 | .
Cc1cc(S(=O)(=O)Nc2ccc(O)c(Sc3nc4ccccc4s3)c2)ccc1Cl | . | ? | . | . | 101 | .
Cn1c(=O)n(C)c2cc(N3CCCC3)c(NC(=O)Nc3ccccc3)cc21 | . | . | . | . | . | .
CCS(=O)(=O)N1CCc2cc(C(=O)Nc3cc(C)cc(C)c3)ccc21 | . | . | . | . | . | .
Cc1ccc(C2C=C(c3ccccc3)Nc3nc(NS(=O)(=O)c4ccc(C)cc4)nn32)cc1 (centres undefined) | . | ? | . | . | 94 | .
N=c1ccn2c(n1)O[C@H]1C(O)[C@@H](CO)O[C@H]12 (some centres undefined) | / | . | / | / | / | /
CC(C)(C)c1ccc(/C=C/C(=O)Nc2ccc(S(N)(=O)=O)cc2)cc1 | . | . | . | . | 94.2 | .
SMILES | TSG101-PTAP inh | FH mod | GALC G270D up | B2AR arrestin ag | DRV1 agonist | GALK inhibitor
Cc1ccc(Cn2c(CCCNC(=O)c3ccco3)nc3ccccc32)cc1 | . | / | / | . | . | .
CCCn1ccc2c(OCC(=O)Nc3ccc(OC)c(OC)c3)cccc2c1=O | . | . | . | . | 86 | .
CCOc1ccc(CNCc2c(C(=O)O)c(C)n(Cc3ccc(C)cc3)c2C)cc1 | . | . | . | . | . | .
COc1ccc(-c2cc3ccc(O)c(CN4CCCC(C)C4)c3oc2=O)cc1OC (centres undefined) | . | . | 22.4µM | . | . | .
Cc1ccc(CCNC(=O)CN2CCN(Cc3ccc(Cl)cc3)C2=O)cc1 | . | . | . | . | 60.1 | .
N#Cc1cc([N+](=O)[O-])c2sc(C(N)=O)[n+]([O-])c2c1 | / | 20µM! | / | / | . | /
Cc1ccc2nc(/C(C#N)=C/c3ccc(-c4cccc(Cl)c4)o3)[nH]c2c1 | . | . | . | . | . | .
COc1ccc(-c2nc(C)c(CCNS(=O)(=O)c3ccc(F)cc3)s2)cc1OC | . | . | . | . | . | .
Cn1nc(-c2ccc(C(=O)Nc3ccc(F)cc3)cc2)c2ccccc2c1=O | . | . | . | . | 105 | .
CC(=O)c1c(C)oc2c1cc(NS(=O)(=O)c1ccc(Br)cc1)c1ccccc12 | . | . | . | . | 80.0 | .
O=C(CSc1cn(CCNC(=O)c2cccc(C(F)(F)F)c2)c2ccccc12)Nc1ccc2c(c1)OCCO2 | . | . | . | . | 111.8 | .
Cc1ccc(NC(=O)Cn2c(=O)oc3cc(S(=O)(=O)NCc4ccccc4)ccc32)cc1 | . | . | . | . | 81 | .
COc1cc2ncnc(Nc3ccc(O)c(Br)c3)c2cc1OC | / | . | / | / | / | /
COc1cc(NC(=O)C2CCCN(S(=O)(=O)c3ccc4c(c3)CCCC(=O)N4)C2)cc(OC)c1 (centres undefined) | . | . | . | . | . | .
Cc1ccc(CNC(=O)CN(c2ccc(C(C)C)cc2)S(=O)(=O)c2c(C)n[nH]c2C)cc1 | . | . | . | . | 83.3 | .
Cc1ccc(-c2nc(C)c(CCNS(=O)(=O)c3ccc(F)c(C(F)(F)F)c3)s2)cc1 | . | . | . | . | 63 | .
COc1ccccc1NC(=O)CSc1nnc(N)s1 | . | . | . | . | . | .
Cn1cc(-c2ccc(S(=O)(=O)n3ccc(/C=C/C(=O)Nc4ccccc4N)c3)cc2)cn1 | / | . | / | / | / | /
Cc1ccc(S(=O)(=O)Nc2ccc3[nH]c(=O)sc3c2)cc1C | . | . | . | . | . | .
CCOC(=O)N1CCC(CN(Cc2ccc(Cl)cc2)Cc2ccc([N+](=O)[O-])s2)C1 (centres undefined) | / | . | / | / | / | /
CO[C@H]1c2cc(C(C)C)c(O)c(O)c2[C@@]23CCCC(C)(C)C2[C@@H]1OC3=O (some centres undefined) | / | . | / | / | / | /
CCc1ccc(CNCc2c(C(=O)O)c(C)n(Cc3c(F)cccc3Cl)c2C)cc1 | . | . | . | . | 95.0 | .

Bioassay records: PubChem, National Center for Advancing Translational Sciences (NCATS)
